# PubChem BioAssay
# “And” between values parts separate entries of the source, which are not always exact repeats. Equal entries are not always repeated. Results filed as inconclusive are left out. The source made the active and inactive calls. Unless noted, how the calls were made is not given here.
# Legend:
# [1] = reducers of polyQ inclusions in PC12 cells, cell-based, NGF-treated PC12, GFPQ80 (AID 1614); settings: PC12 NGF-treated GFP-polyQ80 inclusion reduction;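 further: lower means fewer inclusions and 0 means no inclusions at all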
# [2] = hESC survival regulators, cell-based (AID 493140); settings: human embryonic stem cell survival screen; stronger effect = higher value;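 further: cells exposed to compounds for four days before counting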
# [3] = test system: Hepatitis C virus NS3 helicase; experiment: HCV NS3 helicase inhibitors, primary screen, biochemical, fluorescence polarization, LOPAC1280 library (AID 687035; in the data active means inhibition above about 37%); settings: Purified HCV NS3 helicase, Cy5-dT15 ssDNA binding fluorescence polarization; stronger effect = higher value; concentration not given here
# [4] = Cy5 fluorescence quenching or enhancement artefacts, artefact control for HCV NS3 helicase inhibitor project, biochemical, LOPAC1280 (AID 687037); settings: Cy5-DNA-NS3h complex fluorescence interference counterscreen
# [5] = growth inhibition of DIPG glioma cells, dose response, cell-based, SU-DIPG-XIII, MIPE4.0, CellTiter-Glo, qHTS (AID 1347061; cut-off not given, nearly all actives have AC50 up to about 37 µM;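 further: cells exposed to compound for 48 hours before readout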); settings: SU-DIPG-XIII viability, CellTiter-Glo ATP luminescence
# [6] = viability loss in pontine glioma line – cell-based, SU-DIPG-XXV, MIPE5.0, CellTiter-Glo, qHTS, dose response (AID 1347065; cut-off not given, nearly all actives have AC50 up to about 26 µM;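 further: cells exposed to compound for 48 hours before ATP readout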); settings: CellTiter-Glo ATP luminescence
# [7] = JHH-DIPG-1 glioma cell viability, MIPE5.0 library, CellTiter-Glo luminescence, qHTS (AID 1347067; cut-off not given, nearly all actives have AC50 up to about 26 µM;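 further: cells exposed to compound for 48 hours before readout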); settings: JHH-DIPG-1 glioma viability, CellTiter-Glo ATP luminescence
# [8] = SU-DIPG-XXV glioma cell viability, MIPE5.0 library, qHTS (AID 1347068; cut-off not given, nearly all actives have IC50 up to about 30 µM)
# [9] = phospholipid biosynthesis inhibitors in animal cells, primary screen, cell-based, LOPAC library, screen 4 (AID 1347384); settings: phospholipid biosynthesis inhibition screen, at 10 µM
# [10] = growth inhibition of DIPG glioma cells, dose response, cell-based, SU-DIPG-XVII, MIPE5.0, CellTiter-Glo, qHTS (AID 1347060; cut-off not given, nearly all actives have AC50 up to about 26 µM;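 on AC50: cells exposed to compound for 48 hours before viability readout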); settings: SU-DIPG-XVII viability, CellTiter-Glo ATP luminescence
# [11] = growth inhibition of DIPG glioma cells, dose response, cell-based, JHH-DIPG-1, MIPE4.0, CellTiter-Glo, qHTS (AID 1347062; cut-off not given, nearly all actives have AC50 up to about 27 µM;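 on AC50: cells exposed to compound for two days before readout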); settings: JHH-DIPG-1 viability, CellTiter-Glo ATP luminescence
# [12] = growth inhibition of DIPG glioma cells, dose response, cell-based, SU-DIPG-IV, MIPE4.0, CellTiter-Glo, qHTS (AID 1347063; cut-off not given, nearly all actives have AC50 up to about 30 µM;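 further: compound exposure lasted 48 hours before the viability readout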); settings: SU-DIPG-IV viability, CellTiter-Glo ATP luminescence
# [13] = SU-DIPG-VI glioma cell viability, MIPE4.0 library, CellTiter-Glo luminescence, qHTS (AID 1347066; cut-off not given, nearly all actives have AC50 up to about 30 µM;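 further: cells exposed to compound for 48 hours before readout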); settings: CellTiter-Glo ATP luminescence
# [14] = HDN33 neuroblastoma growth inhibition, cell-based, chromothripsis tumors, cisplatin or BGB combos (AID 1671450; in the data active means inhibition above about 80%;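 further: cells exposed to compound for four days; 0% = vehicle DMSO and 100% = cell killing by high DMSO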); settings: HDN33 neuroblastoma cells, stronger effect = higher value
# [15] = LFS_MB_1R medulloblastoma cell growth inhibition, synergistic combos for chromothripsis tumors, cisplatin or BGB combos (AID 1671452; in the data active means inhibition above about 80%;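 further: cells exposed for 96 hours before readout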); settings: LFS_MB_1R medulloblastoma cells, stronger effect = higher value
# [16] = HTB85 osteosarcoma cell growth inhibition, synergistic combos for chromothripsis tumors, BGB or cisplatin IC20 combos (AID 1671453; in the data active means inhibition above about 80%;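 further: cells exposed for 96 hours before readout; 0% = vehicle DMSO and 100% = high DMSO killing control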); settings: HTB85 osteosarcoma cells, drug combinations, stronger effect = higher value
# [17] = MDA-MB-436 breast carcinoma cell growth inhibition, synergistic combos for chromothripsis tumors, BGB or cisplatin combos (AID 1671458); settings: MDA-MB-436 breast carcinoma growth inhibition, drug combinations, stronger effect = higher value;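 further: cells exposed for 96 hours; 0% = vehicle DMSO and 100% = killing by high DMSO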
# [18] = growth inhibition of BT084 medulloblastoma cells, cell-based, ICGC_MB145, cisplatin and BGB IC40 combos (AID 1671461; in the data active means inhibition above about 80%;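 further: cells exposed to drugs for 96 hours; 0% = vehicle DMSO and 100% = high DMSO full killing control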); settings: drug combinations, stronger effect = higher value
# [19] = growth inhibition of RCMB18 medulloblastoma cells, cell-based, cisplatin and BGB IC40 combos (AID 1671462; in the data active means inhibition above about 80%;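 further: cells exposed to compound for four days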); settings: stronger effect = higher value
# [20] = growth inhibition of CRL1545 osteosarcoma cells, cell-based, cisplatin and BGB IC20 combos (AID 1671464; in the data active means inhibition above about 80%;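 further: cells exposed to compound for 96 hours before readout; 0% = vehicle DMSO and 100% = high DMSO killing control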); settings: stronger effect = higher value
# [21] = measured here: with BGB IC20 combination, at 0.5 µM
# [22] = measured here: with cisplatin IC20 combination, at 0.5 µM
# [23] = measured here: combination with cisplatin, at 0.5 µM
structure (smiles),measurement,setting,value
CCN(CC)CCCC(C)Nc1ccnc2cc(Cl)ccc12 (configuration not stated),inclusion score,[1],2
same,survival,[2],6.67 (inactive)
same,inhibition,[3],-3% (inactive)
same,fluorescence ratio (interference),[4],1 (inactive)
same,AC50,[5],0.00833 µM (active)
same,outcome,[6],inactive
same,outcome,[7],inactive
same,outcome,[8],inactive
same,outcome,[9],inactive
CCOC(=O)[C@H](CCc1ccccc1)N[C@H]1CCc2ccccc2N(CC(=O)O)C1=O,outcome,[10],inactive
same,AC50,[5],20.9 µM (active)
same,AC50,[11],16.6 µM (active)
same,AC50,[12],10.5 µM (active)
same,outcome,[6],inactive
same,outcome,[7],inactive
same,outcome,[8],inactive
Clc1cccc(Cl)c1NC1=NCCN1,inclusion score,[1],2
same,survival,[2],20.8 (inactive)
same,inhibition,[3],-4% (inactive)
same,fluorescence ratio (interference),[4],1 (inactive)
same,outcome,[5],inactive
same,outcome,[11],inactive
same,outcome,[13],inactive
same,outcome,[9],inactive
NC12CC3CC(CC(C3)C1)C2,inclusion score,[1],2
same,survival,[2],4.42 (inactive)
same,inhibition,[3],-1% (inactive)
same,fluorescence ratio (interference),[4],0.9 (inactive)
same,outcome,[10],inactive
same,outcome,[13],inactive
same,outcome,[7],inactive
same,outcome,[8],inactive
same,outcome,[9],inactive
O=C1CCC(N2C(=O)c3ccccc3C2=O)C(=O)N1 (configuration not stated),inclusion score,[1],2
same,survival,[2],19.2 (inactive)
same,inhibition,[3],-6% (inactive)
same,fluorescence ratio (interference),[4],1 (inactive)
same,outcome,[5],inactive
same,outcome,[12],inactive
same,outcome,[13],inactive
same,outcome,[7],inactive
same,outcome,[8],inactive
same,outcome,[9],inactive
c1ccc([C@H]2CN3CCSC3=N2)cc1,inclusion score,[1],1.5
same,survival,[2],17.8 (inactive) and 98.4 (inactive)
same,inhibition,[3],-1% (inactive)
same,fluorescence ratio (interference),[4],1 (inactive)
same,outcome,[10],inactive
same,outcome,[5],inactive
same,outcome,[11],inactive
same,outcome,[6],inactive
same,outcome,[7],inactive
same,outcome,[8],inactive
same,outcome,[9],inactive
c1ccc(CC2=NCCN2)cc1,inclusion score,[1],2
same,survival,[2],21.6 (inactive)
S=c1nc[nH]c2nc[nH]c12,AC50,[10],1.18 µM (active)
same,outcome,[5],inactive
same,AC50,[11],0.935 µM (active)
same,outcome,[12],inactive
same,AC50,[6],5.25 µM (active)
same,inhibition,"[14]; BGB combo, at 5 µM",6.4% and -7.61% and -1.61%
same,inhibition,[14]; at 0.5 µM,21.5% (inactive) and -7.1% (inactive) and 2.79% (inactive)
same,inhibition,"[14]; cisplatin combo, at 5 µM",17.2% and 3.9% and 15.7%
same,inhibition,[14]; [21],17.6% and -24.1% and -7.78%
same,inhibition,[14]; [22],11.8% and -15.2% and -7.14%
same,inhibition,"[14]; single agent, at 5 µM",55.5% and 46.9% and 55.8%
same,inhibition,[15]; at 0.5 µM,-9.9% (inactive) and -33.2% (inactive) and -36.1% (inactive)
same,inhibition,"[15]; measured here: combination with BGB IC40, at 0.05 µM",14.7% and -35.7% and -8.62%
same,inhibition,[15]; [23],-4.25% and -33.8% and -75.5%
same,inhibition,"[15]; measured here: combination with cisplatin, at 5 µM",-15.4% and -37% and -57.5%
same,inhibition,[16]; at 0.5 µM,-18.6% (inactive) and -13.7% (inactive) and -28.1% (inactive)
same,inhibition,"[16]; measured here: with BGB IC20, at 0.5 µM",-53.8% and -19.7% and -40.4%
same,inhibition,"[16]; measured here: with BGB IC20, at 5 µM",-9.25% and -19% and -8.77%
same,inhibition,"[16]; measured here: with cisplatin IC20, at 0.5 µM",-18.6% and -5.87% and -28%
same,inhibition,"[16]; measured here: with cisplatin IC20, at 5 µM",-12.1% and 4.25% and -34.8%
same,inhibition,"[16]; single agent, at 5 µM",18.8% and -4.98% and -9.17%
same,inhibition,[17]; at 0.5 µM,-2.57% (inactive) and -1.27% (inactive) and 12.1% (inactive)
same,inhibition,"[17]; measured here: BGB combination, at 0.5 µM",-26.2% and -7.09% and 10.3%
same,inhibition,"[17]; measured here: BGB combination, at 5 µM",19.5% and 16% and 25.5%
same,inhibition,"[17]; measured here: cisplatin combination, at 0.5 µM",-2.23% and -7.71% and 3.05%
same,inhibition,"[17]; measured here: cisplatin combination, at 5 µM",44.5% and 28.1% and 46.1%
same,inhibition,[18]; at 0.5 µM,-23.3% (inactive) and -12% (inactive) and -13.4% (inactive)
same,inhibition,"[18]; cisplatin combination, at 0.5 µM",-28% and -16.1% and -18.3%
same,inhibition,"[18]; cisplatin combination, at 5 µM",-59.7% and -17.4% and -65.5%
same,inhibition,"[18]; measured here: BGB IC40 combination 0.05 uM, at 0.05 µM",-9.27% and 73.7% and -6.21%
same,inhibition,"[18]; single agent, at 5 µM",-10.1% and 19.3% and -6.27%
same,inhibition,[19]; at 0.5 µM,0.61% (inactive) and -7.44% (inactive) and -22.1% (inactive)
same,inhibition,"[19]; cisplatin combo, at 5 µM",12.2% and -28% and -29.1%
same,inhibition,"[19]; measured here: BGB IC40 combination, at 0.05 µM",0.705% and 3.13% and 5.02%
same,inhibition,[19]; [23],30% and -22% and -77.2%
same,inhibition,"[19]; single agent, at 5 µM",-40.6% and 41.7% and -25.7%
same,inhibition,[20]; at 0.5 µM,-26.3% (inactive) and -12.8% (inactive) and -43.8% (inactive)
same,inhibition,[20]; [21],-10.8% and -54.5% and -18%
same,inhibition,[20]; [22],-34% and 8.01% and -56.8%
same,inhibition,"[20]; single agent, at 0.05 µM",2.04% and -10.4% and -14.2%
same,inhibition,"[20]; single agent, at 5 µM",33.1% and 21.8% and 31.5%
